Activity calls are given as the source filed them. The calls were made as follows: active = hit-call score of the fitted dose curve at least 0.9, where 1 is the maximum; inactive = score below 0.9.
Key:
[1] = ATG_CRE_CIS: Attagene CIS-FACTORIAL HepG2 Assay for human cAMP Responsive Element (CRE) binding protein 3 (AID 2282926); conditions: HepG2 CRE cis-reporter, Attagene multiplexed mRNA; actives raise or lower the signal
Procedure, shortened: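 Human liver HepG2, transient MRTU transfection, 24 h compound exposure. Total RNA → oligo(dT) RT → PCR → 6-FAM primer extension → HpaI cut → CE. Activity called both directions vs DMSO.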

[2] = biological target: CCAAT/enhancer-binding protein beta (Homo sapiens) (UniProt P17676); assay: ATG_C_EBP_CIS: Attagene CIS-FACTORIAL HepG2 Assay for human CCAAT/Enhancer Binding Protein (C/EBP) beta (AID 2282927); conditions: HepG2 Attagene cis-factorial transcription factor reporter; actives raise or lower the signal
CCAAT/enhancer-binding protein beta (Homo sapiens), sequence (P17676 whole entry, looked up, the tested form may be a part): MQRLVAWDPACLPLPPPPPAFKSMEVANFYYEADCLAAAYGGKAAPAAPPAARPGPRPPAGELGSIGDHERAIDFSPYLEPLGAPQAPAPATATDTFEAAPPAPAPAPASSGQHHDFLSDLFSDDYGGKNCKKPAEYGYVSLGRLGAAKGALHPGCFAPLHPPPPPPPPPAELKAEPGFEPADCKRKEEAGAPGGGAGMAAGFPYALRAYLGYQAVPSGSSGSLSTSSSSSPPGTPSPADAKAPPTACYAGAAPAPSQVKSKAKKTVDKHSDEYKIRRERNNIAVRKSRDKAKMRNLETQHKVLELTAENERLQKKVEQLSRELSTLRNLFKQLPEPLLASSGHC
Procedure, shortened: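 Chemical-treated HepG2 cells (24 h) bearing cis-regulated reporter constructs were processed for total RNA, then reverse transcription, PCR amplification, fluorescent primer extension and fragment analysis; gain- and loss-of-signal were fitted against DMSO.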

[3] = ATG_CMV_CIS: Attagene CIS-FACTORIAL HepG2 Assay for human CMV (Internal Marker) (AID 2282928); conditions: HepG2 CMV promoter reporter, transcription factor profiling; actives raise or lower the signal;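 also: endpoint acts as a background internal control marker rather than a target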
Procedure, shortened: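 HepG2 cells transiently transfected with multiple cis-regulated reporter units; 24 h compound exposure. Reporter mRNA quantified by RT-PCR, 6-FAM primer-extension labeling, HpaI digestion and capillary electrophoresis; bidirectional fitting against DMSO baseline.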

[4] = ATG_DR4_LXR_CIS: Attagene CIS-FACTORIAL HepG2 Assay for human Liver X Receptor (LXR), DR4 submotif (AID 2282929); conditions: HepG2 Attagene DR4 cis-reporter, mRNA transcription; actives raise or lower the signal
Procedure, shortened: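 Measures endogenous transcription factor activity via a DR4-driven reporter transcript in human HepG2 cells. Compounds incubated 24 h; mRNA quantified by RT-PCR and capillary electrophoresis, analysed as gain or loss of signal versus DMSO.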

[5] = biological target: Aryl hydrocarbon receptor (Homo sapiens) (UniProt P35869); assay: ATG_Ahr_CIS: Attagene CIS-FACTORIAL HepG2 Assay for human Aryl Hydrocarbon Receptor (Ahr) (AID 2282930); conditions: HepG2 AhR cis-factorial reporter transcription; actives raise or lower the signal
Aryl hydrocarbon receptor (Homo sapiens), sequence (P35869 whole entry, looked up): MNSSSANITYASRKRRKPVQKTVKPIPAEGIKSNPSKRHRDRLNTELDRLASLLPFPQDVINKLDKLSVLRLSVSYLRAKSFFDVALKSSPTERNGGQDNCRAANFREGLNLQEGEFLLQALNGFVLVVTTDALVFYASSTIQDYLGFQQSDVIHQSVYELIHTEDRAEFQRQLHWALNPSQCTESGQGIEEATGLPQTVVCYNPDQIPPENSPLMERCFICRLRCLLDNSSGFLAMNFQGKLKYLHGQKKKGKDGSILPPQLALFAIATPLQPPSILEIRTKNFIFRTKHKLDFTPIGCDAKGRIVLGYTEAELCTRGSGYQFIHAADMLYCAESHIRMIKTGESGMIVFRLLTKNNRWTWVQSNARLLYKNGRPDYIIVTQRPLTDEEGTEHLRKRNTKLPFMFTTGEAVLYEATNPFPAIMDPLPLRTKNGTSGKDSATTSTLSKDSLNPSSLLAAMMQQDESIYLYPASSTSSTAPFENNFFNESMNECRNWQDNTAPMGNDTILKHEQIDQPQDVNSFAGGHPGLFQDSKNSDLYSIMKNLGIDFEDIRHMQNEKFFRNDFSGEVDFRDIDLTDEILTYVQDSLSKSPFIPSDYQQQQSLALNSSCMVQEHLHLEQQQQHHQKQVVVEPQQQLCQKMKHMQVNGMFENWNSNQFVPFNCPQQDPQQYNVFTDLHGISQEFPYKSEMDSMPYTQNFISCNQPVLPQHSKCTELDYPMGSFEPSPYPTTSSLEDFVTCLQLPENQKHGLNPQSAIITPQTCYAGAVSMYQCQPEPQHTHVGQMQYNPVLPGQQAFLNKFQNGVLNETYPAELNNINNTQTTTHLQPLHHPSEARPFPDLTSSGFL
Procedure, shortened: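 Following 24 h of chemical dosing, transfected HepG2 liver cells with cis-driven reporter units were lysed for RNA; reporter mRNA was quantified via RT-PCR and capillary electrophoresis, and responses fitted bidirectionally from DMSO.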

[6] = ATG_AP_1_CIS: Attagene CIS-FACTORIAL HepG2 Assay for human Activator Protein 1 (AP-1) (AID 2282931); conditions: HepG2 Attagene cis-factorial AP-1 reporter mRNA; actives raise or lower the signal
Procedure, shortened: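 Bidirectional concentration-response fitting against DMSO controls. Underlying signal: reporter mRNA from cis-promoter constructs in transiently transfected HepG2, measured after 24 h by RT-PCR and capillary electrophoresis.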

[7] = ATG_AP_2_CIS: Attagene CIS-FACTORIAL HepG2 Assay for human Activator Protein 2 (AP-2) (AID 2282932); conditions: HepG2 AP-2 cis-reporter, Attagene transcription factor profiling; actives raise or lower the signal
Procedure, shortened: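 Bidirectional curve fitting against DMSO was applied to reporter mRNA signals from HepG2 cells 24 h after dosing. Cis-promoter reporter units, transiently transfected, were read by RT-PCR plus capillary electrophoresis.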

[8] = ATG_BRE_CIS: Attagene CIS-FACTORIAL HepG2 Assay for human Bone Morphogenetic Protein (BMP) Response Element (BRE) (AID 2282933); conditions: HepG2 BMP response element reporter, Attagene transcription factor profiling; actives raise or lower the signal
Procedure, shortened: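 HepG2 cells transiently transfected with CIS reporter units (endogenous TF activity, BMP response element), dosed 24 h. Reporter mRNA quantified by RT-PCR, fluorescent labelling and capillary electrophoresis; bidirectional fit vs DMSO baseline.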

[9] = biological target: Retinoic acid receptor alpha (Homo sapiens) (UniProt P10276); assay: ATG_DR5_RAR_CIS: Attagene CIS-FACTORIAL HepG2 Assay for human Retinoic Acid Receptor Alpha (RARE), DR5 submotif (AID 2282934); conditions: HepG2 Attagene cis-factorial RARE DR5 reporter, mRNA; actives raise or lower the signal
Retinoic acid receptor alpha (Homo sapiens), sequence (P10276 whole entry, looked up): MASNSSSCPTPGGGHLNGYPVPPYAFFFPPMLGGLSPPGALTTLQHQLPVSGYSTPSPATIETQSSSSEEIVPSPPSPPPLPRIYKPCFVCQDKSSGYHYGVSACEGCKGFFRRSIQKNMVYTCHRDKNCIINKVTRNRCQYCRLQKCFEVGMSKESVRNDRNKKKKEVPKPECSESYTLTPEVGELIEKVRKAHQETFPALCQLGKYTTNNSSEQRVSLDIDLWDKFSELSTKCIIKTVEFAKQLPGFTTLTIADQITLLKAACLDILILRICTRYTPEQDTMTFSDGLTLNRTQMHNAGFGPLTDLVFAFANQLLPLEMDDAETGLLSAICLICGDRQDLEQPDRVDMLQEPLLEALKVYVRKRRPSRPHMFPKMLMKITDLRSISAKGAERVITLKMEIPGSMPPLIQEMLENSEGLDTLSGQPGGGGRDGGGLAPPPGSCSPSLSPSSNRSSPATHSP
Procedure, shortened: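 Transfected HepG2 reporter cells are exposed to chemicals for 24 h. Then RNA is extracted and the DR5 element reporter transcript is measured by RT-PCR and capillary electrophoresis, with bidirectional curve fitting relative to DMSO.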

[10] = biological target: Transcription factor E2F1 (Homo sapiens) (UniProt Q01094); assay: ATG_E2F_CIS: Attagene CIS-FACTORIAL HepG2 Assay for human E2F Transcription Factor 1 (AID 2282935); conditions: HepG2 Attagene cis-reporter, E2F reporter RNA transcripts; actives raise or lower the signal
Transcription factor E2F1 (Homo sapiens), sequence (Q01094 whole entry, looked up): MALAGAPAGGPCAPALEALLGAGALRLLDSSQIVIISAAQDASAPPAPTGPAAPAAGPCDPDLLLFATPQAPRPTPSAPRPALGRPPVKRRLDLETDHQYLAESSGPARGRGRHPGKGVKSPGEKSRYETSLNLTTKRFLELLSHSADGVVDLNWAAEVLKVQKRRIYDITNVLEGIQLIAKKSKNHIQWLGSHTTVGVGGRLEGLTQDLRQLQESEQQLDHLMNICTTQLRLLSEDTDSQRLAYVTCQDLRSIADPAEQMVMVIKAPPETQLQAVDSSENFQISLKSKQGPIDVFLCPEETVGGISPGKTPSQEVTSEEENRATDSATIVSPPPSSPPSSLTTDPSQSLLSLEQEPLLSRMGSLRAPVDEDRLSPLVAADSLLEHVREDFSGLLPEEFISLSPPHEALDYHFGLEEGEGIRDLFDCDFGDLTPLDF
Procedure, shortened: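 Multiplexed cis-reporter assay: HepG2, transient transfection, 24 h dosing, mRNA quantitation by labeled RT-PCR and CE.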

[11] = ATG_E_Box_CIS: Attagene CIS-FACTORIAL HepG2 Assay for human Enhancer Box (E-box) (AID 2282936); conditions: HepG2 E-box cis-reporter transcription, actives raise or lower the signal
Procedure, shortened: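 Multiplexed CIS reporter system in transiently transfected HepG2 cells measures native transcription factor activity. Reporter RNA after 24 h exposure is profiled by RT-PCR-capillary electrophoresis.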

[12] = ATG_M_61_CIS: Attagene CIS-FACTORIAL HepG2 Assay for M61 Transcription Factor (Internal Marker) (AID 2282937); conditions: HepG2 Attagene CIS-FACTORIAL M61 internal marker reporter; actives raise or lower the signal
Procedure, shortened: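 Fluorescence from labelled cDNA fragments, separated by capillary electrophoresis, quantifies reporter induction. HepG2 cells bearing transiently transfected cis-promoter MRTUs were incubated with test chemical for 24 h; DMSO defined baseline for gain/loss fitting.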

[13] = ATG_EGR_CIS: Attagene CIS-FACTORIAL HepG2 Assay for human Early Growth Response 1 (EGR1) (AID 2282938); conditions: HepG2 Attagene CIS-FACTORIAL EGR reporter mRNA; actives raise or lower the signal
Procedure, shortened: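 Cell-based multiplex transcription assay: HepG2 carrying transfected cis-element reporter units, 24 h chemical treatment. Fluorescence from capillary electrophoresis of RT-PCR products gives mRNA levels; fitting is bidirectional relative to DMSO.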

[14] = ATG_M_19_CIS: Attagene CIS-FACTORIAL HepG2 Assay for M19 Transcription Factor (Internal Marker) (AID 2282939); conditions: HepG2 Attagene CIS-FACTORIAL M19 internal marker reporter; actives raise or lower the signal
Procedure, shortened: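 HepG2 cells transiently transfected with cis-regulated multiplexed reporter units, dosed 24 h. Reporter mRNA quantified by RT-PCR and capillary electrophoresis; internal background marker fitted bidirectionally versus DMSO.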

[15] = ATG_ERE_CIS: Attagene CIS-FACTORIAL HepG2 Assay for Estrogen Response Element (ERE) (AID 2282940); conditions: HepG2 ERE cis-reporter, Attagene RNA transcript; actives raise or lower the signal
Procedure, shortened: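 HepG2 cells transiently transfected with multiplexed cis-element reporter units, measuring endogenous transcription factor activity; ERE reporter mRNA quantified after 24 h exposure by RT-PCR, fluorescent labelling, HpaI digestion and capillary electrophoresis. Bidirectional change versus DMSO.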

[16] = ATG_Ets_CIS: Attagene CIS-FACTORIAL HepG2 Assay for human Erythroblast Transformation Specific (ETS) (AID 2282941); conditions: HepG2 ETS cis-reporter transcription, actives raise or lower the signal
Procedure, shortened: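 HepG2 cells transiently transfected with cis-promoter reporter transcription units were dosed for 24 h; reporter mRNA was measured by RT-PCR, 6-FAM primer extension, HpaI digestion and capillary electrophoresis, with bidirectional fitting against DMSO baseline.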

[17] = biological target: Hepatocyte nuclear factor 3-beta (Homo sapiens) (UniProt Q9Y261); assay: ATG_FoxA2_CIS: Attagene CIS-FACTORIAL HepG2 Assay for human Forkhead box A2 (FOXA2) (AID 2282942); conditions: HepG2 cis-reporter transcription factor activity, 24 h; actives raise or lower the signal
Hepatocyte nuclear factor 3-beta (Homo sapiens), sequence (Q9Y261 whole entry, looked up): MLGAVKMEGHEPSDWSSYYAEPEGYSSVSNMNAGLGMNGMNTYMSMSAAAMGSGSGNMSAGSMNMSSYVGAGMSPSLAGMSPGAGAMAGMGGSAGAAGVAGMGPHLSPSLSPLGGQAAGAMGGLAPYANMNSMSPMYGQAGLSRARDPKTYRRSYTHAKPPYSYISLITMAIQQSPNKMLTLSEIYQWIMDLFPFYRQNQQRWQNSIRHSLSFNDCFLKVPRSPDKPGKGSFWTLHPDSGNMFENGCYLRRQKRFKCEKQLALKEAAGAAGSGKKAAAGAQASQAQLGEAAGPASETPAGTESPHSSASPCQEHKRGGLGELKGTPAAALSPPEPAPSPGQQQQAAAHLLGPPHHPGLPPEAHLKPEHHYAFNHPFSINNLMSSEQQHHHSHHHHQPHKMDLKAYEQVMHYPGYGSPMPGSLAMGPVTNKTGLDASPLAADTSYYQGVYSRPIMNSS
Procedure, shortened: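 In transiently transfected human HepG2 cells, promoter-driven reporter mRNA levels after 24 h chemical exposure are determined via RT-PCR with capillary electrophoresis. DMSO serves as baseline for bidirectional fitting.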

[18] = ATG_FoxO_CIS: Attagene CIS-FACTORIAL HepG2 Assay for human Forkhead box O (FoxO) (AID 2282943); conditions: HepG2 Attagene cis-reporter, FoxO element, mRNA; actives raise or lower the signal
Procedure, shortened: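 24 h chemical exposure, HepG2 with transient cis-MRTU transfection. RNA extraction, oligo(dT) RT, reporter-specific PCR, primer-extension labelling, HpaI digestion, CE fragment analysis; bidirectional fit, DMSO baseline.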

[19] = ATG_GATA_CIS: Attagene CIS-FACTORIAL HepG2 Assay for human GATA Binding Protein (AID 2282944); conditions: HepG2 GATA cis-element reporter, Attagene multiplex mRNA; actives raise or lower the signal
Procedure, shortened: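 HepG2 cells transiently transfected with multiplexed cis-element reporter units measure endogenous GATA activity; after 24 h compound exposure, reporter mRNA quantified by RT-PCR and capillary electrophoresis. Changes fitted in both directions vs DMSO.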

[20] = ATG_GLI_CIS: Attagene CIS-FACTORIAL HepG2 Assay for human Zinc Finger Protein GLI1 (AID 2282945); conditions: HepG2, Attagene cis-factorial reporter mRNA, GLI element; actives raise or lower the signal
Procedure, shortened: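 HepG2 cells transiently transfected with cis-promoter multiplexed reporter units report endogenous transcription factor activity. After 24 h chemical exposure, reporter mRNA was quantified by RT-PCR, 6-FAM labelling, HpaI digestion and capillary electrophoresis, with bidirectional fitting against DMSO.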

Measured: AC50

Nc1ccc(Oc2ccc(N)c(N)c2)cc1
active: [3] 85.5 µM
inactive: all other assays above

CCCCC/C=C\CCC=O
not listed: [20]
inactive: all other assays above

CCC(CC)C(=O)O
not listed: [20]
inactive: all other assays above

CC(C)CCCCCOC(=O)CCS
inactive: all assays above

C=CCOc1c(Br)cc(Br)cc1Br
active: [3] 35.1 µM | [15] 27.7 µM
inactive: all other assays above

CC(=O)c1ccc2c(c1)CCCC2
inactive: all assays above

O=C1c2ccccc2C(=O)C1c1nc2ccccc2c(Br)c1O
active: [5] 0.388 µM | [8] 100 µM | [15] 6.37 µM | [17] 1.26 µM
not listed: [20]
inactive: all other assays above

Reference: PubChem BioAssay (EPA / NIEHS)
